From PMC5540273 (PLoS ONE, 2017)

How the values were obtained:
Conditions in all cases: concentration: 1 μM, replicates: in singlicate; n = 1
MARK3 = tested on: MARK3
MARK4 = tested on: MARK4
MAST1 = tested on: MAST1
MEK1 = tested on: T1, MEK1
T1 construct: gene MAP2K1

MEK2 = tested on: T2, MEK2
T2 construct: gene MAP2K2

MEK3 = tested on: T3, MEK3
T3 construct: gene MAP2K3

MEK4 = tested on: T4, MEK4
T4 construct: gene MAP2K4

MEK5 = tested on: T5, MEK5
T5 construct: gene MAP2K5

MEK6 = tested on: T6, MEK6
T6 construct: gene MAP2K6

MELK = tested on: MELK
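Also: KINOMEscan kinase panel screen.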

Row | SMILES | %Inh (MARK3) [%] | %Inh (MARK4) [%] | %Inh (MAST1) [%] | %Inh (MEK1) [%] | %Inh (MEK2) [%] | %Inh (MEK3) [%] | %Inh (MEK4) [%] | %Inh (MEK5) [%] | %Inh (MEK6) [%] | %Inh (MELK) [%]
1 | Fc1ccc(-c2ncn(CCCNCc3ccccc3)c2-c2ccncc2)cc1 | 5 | 0 | 28 | 26 | 20 | 30 | 0 | 31 | 17 | 5
2 | Cl.O=S(=O)(c1cccc(F)c1)c1ccc(Nc2ncnc3cc(Br)sc23)cc1Cl [GSK306886] | 0 | 1 | 0 | 0 | 6 | 0 | 22 | 26 | 38 | 0
3 | N#Cc1ccc(Oc2ccc(Nc3ncnc4cc[nH]c34)cc2Cl)cc1 | 0 | 0 | 38 | 22 | 39 | 37 | 0 | 44 | 19 | 25
4 | Oc1ccc2ncnc(Nc3ccc(OCc4ccccc4)cc3)c2c1 [GI262866] | 22 | 0 | 0 | 18 | 2 | 0 | 11 | 99.1 | 0 | 0
5 | Cc1ccc(C)c(NC(=O)NCCNc2ccnc(Nc3ccc(F)cc3)n2)c1 [GSK1379878] | 0 | 9 | 0 | 0 | 0 | 11 | 0 | 43 | 0 | 4
